How the values were obtained:
Assay in all cases: log2 ratio of Biotin-Ahx-Ub-VS probe labelling (fragment/DMSO); higher = less target engagement (more negative = stronger competition), active = hit call of the paper (q ≤ 0.05, log2 ratio ≤ -1)
Settings in all cases: compound concentration: 200 uM; treatment time: 3 h
OTUD6B = biological target: T1, OTUD6B (UniProt Q8N6M0)
T1 sequence (whole entry): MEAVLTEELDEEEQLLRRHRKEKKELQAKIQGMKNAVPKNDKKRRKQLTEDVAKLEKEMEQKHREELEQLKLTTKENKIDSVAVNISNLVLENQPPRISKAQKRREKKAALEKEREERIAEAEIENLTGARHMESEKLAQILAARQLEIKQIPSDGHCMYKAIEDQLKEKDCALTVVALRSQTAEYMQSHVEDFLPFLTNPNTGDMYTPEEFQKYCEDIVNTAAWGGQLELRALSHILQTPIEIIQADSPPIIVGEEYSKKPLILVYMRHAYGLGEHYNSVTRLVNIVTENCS
In short: (§1)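 HEK293T lysate in Tris/CHAPS/IGEPAL buffer with protease inhibitors (495 µg per sample) was given fragment at 200 µM or vehicle for 3 h, in triplicate. It then received Biotin-Ahx-Ub-VS at 0.5 µM final for 1 h. Labelled DUBs were NeutrAvidin-enriched, digested with LysC and trypsin, and run by diaPASEF LC-MS/MS. Values are average log2 fragment/vehicle ratios by unpaired t-test on global-median-normalised Spectronaut quantities of proteins with ≥2 unique peptides.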

OTUD7B = biological target: T2, OTUD7B (UniProt Q6GQQ9)
T2 sequence (whole entry): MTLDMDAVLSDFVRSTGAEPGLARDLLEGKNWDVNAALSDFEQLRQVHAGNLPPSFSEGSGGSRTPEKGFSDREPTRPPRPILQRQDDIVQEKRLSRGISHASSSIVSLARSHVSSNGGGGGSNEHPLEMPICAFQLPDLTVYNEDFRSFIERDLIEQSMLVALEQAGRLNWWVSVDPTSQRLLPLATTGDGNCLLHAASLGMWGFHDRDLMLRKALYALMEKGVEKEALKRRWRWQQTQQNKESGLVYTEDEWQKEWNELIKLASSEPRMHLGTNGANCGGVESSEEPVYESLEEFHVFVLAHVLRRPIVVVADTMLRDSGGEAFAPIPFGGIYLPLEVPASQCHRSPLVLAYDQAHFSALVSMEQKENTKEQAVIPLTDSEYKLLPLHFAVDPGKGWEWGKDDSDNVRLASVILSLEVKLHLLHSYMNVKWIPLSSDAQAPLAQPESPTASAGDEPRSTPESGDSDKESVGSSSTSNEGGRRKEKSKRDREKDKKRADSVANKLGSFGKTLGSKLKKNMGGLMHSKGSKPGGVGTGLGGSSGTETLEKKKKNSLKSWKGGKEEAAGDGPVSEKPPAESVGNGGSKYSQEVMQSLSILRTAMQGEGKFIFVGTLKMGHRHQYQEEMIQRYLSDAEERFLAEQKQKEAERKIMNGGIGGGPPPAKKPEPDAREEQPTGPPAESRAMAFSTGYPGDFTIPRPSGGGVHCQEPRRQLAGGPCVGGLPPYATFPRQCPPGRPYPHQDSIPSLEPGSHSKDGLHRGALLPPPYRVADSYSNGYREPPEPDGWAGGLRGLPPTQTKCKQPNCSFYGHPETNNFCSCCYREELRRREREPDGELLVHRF
In short: as §1

PRPF8 = PRPF8 (UniProt Q6P2Q9)
In short: as §1

PSMD7 = biological target: T3, PSMD7 (UniProt P51665)
T3 sequence (whole entry): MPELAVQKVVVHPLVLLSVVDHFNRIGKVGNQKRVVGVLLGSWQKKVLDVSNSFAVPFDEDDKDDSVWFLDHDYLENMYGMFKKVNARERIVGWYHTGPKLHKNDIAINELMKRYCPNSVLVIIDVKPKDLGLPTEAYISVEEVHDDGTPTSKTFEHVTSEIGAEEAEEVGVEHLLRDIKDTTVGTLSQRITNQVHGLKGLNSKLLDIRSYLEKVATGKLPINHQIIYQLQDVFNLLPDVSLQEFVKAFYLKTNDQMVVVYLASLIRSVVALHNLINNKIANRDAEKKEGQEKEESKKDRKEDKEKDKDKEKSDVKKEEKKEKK
In short: as §1

UCHL1 = UCHL1 (UniProt P09936)
In short: as §1

UCHL3 = biological target: T4, UCHL3 (UniProt P15374)
T4 sequence (whole entry): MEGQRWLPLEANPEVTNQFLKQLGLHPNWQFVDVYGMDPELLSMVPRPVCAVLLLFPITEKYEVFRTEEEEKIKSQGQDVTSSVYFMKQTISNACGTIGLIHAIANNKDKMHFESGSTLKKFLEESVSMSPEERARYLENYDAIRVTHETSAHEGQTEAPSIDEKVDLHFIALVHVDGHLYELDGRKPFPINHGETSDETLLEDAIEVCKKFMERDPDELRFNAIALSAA
In short: as §1

UCHL5 = biological target: T5, UCHL5 (UniProt Q9Y5K5)
T5 sequence (whole entry): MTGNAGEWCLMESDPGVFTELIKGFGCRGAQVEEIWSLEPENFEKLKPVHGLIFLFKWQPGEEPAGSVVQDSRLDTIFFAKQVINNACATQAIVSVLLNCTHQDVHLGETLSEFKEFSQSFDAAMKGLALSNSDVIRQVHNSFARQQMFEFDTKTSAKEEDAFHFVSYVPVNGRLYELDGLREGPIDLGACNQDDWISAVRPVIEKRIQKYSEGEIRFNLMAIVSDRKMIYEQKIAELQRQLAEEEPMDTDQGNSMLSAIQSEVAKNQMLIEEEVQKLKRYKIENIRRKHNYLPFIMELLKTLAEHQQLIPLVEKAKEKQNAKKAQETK
In short: as §1

USP10 = USP10 (UniProt Q14694)
In short: as §1

USP15 = biological target: T6, USP15 (UniProt Q9Y4E8)
T6 sequence (whole entry): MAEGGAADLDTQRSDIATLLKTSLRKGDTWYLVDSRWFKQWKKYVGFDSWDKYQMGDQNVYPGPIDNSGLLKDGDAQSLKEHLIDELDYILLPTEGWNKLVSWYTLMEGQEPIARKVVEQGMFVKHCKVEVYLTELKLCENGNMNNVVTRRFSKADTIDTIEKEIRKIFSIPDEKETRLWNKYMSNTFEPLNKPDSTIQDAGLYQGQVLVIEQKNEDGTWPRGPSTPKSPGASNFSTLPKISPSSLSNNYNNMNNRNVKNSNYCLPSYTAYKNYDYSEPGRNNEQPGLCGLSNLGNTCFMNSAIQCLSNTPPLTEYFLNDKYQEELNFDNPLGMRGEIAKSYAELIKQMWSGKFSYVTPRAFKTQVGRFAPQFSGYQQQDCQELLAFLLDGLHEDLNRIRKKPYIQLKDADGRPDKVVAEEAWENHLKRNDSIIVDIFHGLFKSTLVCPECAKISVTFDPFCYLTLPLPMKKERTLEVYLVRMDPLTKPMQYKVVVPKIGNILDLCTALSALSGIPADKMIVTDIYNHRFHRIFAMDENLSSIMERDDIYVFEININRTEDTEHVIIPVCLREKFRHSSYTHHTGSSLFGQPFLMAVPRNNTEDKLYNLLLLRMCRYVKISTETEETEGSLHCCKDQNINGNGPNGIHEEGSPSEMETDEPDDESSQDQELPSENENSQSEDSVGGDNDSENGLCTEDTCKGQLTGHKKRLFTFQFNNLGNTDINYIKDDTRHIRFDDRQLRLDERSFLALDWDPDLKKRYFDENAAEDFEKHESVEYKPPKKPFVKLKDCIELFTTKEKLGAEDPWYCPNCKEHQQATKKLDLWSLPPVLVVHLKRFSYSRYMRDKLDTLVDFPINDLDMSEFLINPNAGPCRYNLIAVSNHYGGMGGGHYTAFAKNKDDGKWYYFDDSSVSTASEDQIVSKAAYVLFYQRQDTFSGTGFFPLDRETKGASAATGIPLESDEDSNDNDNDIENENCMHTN
In short: as §1

USP16 = USP16 (UniProt Q9Y5T5)
In short: as §1

Measured: log2 ratio of Biotin-Ahx-Ub-VS probe labelling

Sequence of UCHL1 (P09936 whole entry, looked up): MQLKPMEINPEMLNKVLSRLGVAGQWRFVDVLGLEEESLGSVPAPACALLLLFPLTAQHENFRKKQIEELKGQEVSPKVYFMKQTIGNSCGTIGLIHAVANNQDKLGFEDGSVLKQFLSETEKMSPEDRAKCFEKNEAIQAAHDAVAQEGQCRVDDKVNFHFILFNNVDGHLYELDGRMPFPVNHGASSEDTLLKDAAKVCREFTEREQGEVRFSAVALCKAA
Sequence of USP10 (Q14694 whole entry): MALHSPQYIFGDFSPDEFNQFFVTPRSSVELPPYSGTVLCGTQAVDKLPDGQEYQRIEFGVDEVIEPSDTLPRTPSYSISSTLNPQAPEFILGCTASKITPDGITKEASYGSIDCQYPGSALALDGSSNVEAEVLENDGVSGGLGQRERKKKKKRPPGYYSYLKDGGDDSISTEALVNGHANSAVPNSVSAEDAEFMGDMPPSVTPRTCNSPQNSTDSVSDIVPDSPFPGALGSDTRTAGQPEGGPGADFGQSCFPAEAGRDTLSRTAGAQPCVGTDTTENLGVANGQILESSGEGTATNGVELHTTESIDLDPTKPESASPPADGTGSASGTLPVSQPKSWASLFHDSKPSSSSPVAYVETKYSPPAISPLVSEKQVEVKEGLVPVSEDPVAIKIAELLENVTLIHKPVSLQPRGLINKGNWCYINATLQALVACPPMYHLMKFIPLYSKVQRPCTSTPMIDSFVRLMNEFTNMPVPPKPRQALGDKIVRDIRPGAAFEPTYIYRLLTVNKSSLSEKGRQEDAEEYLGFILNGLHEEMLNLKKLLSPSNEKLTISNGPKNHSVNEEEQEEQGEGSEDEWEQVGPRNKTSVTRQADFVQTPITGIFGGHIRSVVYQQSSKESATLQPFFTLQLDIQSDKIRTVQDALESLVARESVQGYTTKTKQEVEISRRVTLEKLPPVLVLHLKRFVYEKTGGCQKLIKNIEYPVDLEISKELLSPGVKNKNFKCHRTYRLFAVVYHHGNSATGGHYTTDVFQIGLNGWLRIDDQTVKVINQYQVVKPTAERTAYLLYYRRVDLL
Sequence of USP16 (Q9Y5T5 whole entry, looked up): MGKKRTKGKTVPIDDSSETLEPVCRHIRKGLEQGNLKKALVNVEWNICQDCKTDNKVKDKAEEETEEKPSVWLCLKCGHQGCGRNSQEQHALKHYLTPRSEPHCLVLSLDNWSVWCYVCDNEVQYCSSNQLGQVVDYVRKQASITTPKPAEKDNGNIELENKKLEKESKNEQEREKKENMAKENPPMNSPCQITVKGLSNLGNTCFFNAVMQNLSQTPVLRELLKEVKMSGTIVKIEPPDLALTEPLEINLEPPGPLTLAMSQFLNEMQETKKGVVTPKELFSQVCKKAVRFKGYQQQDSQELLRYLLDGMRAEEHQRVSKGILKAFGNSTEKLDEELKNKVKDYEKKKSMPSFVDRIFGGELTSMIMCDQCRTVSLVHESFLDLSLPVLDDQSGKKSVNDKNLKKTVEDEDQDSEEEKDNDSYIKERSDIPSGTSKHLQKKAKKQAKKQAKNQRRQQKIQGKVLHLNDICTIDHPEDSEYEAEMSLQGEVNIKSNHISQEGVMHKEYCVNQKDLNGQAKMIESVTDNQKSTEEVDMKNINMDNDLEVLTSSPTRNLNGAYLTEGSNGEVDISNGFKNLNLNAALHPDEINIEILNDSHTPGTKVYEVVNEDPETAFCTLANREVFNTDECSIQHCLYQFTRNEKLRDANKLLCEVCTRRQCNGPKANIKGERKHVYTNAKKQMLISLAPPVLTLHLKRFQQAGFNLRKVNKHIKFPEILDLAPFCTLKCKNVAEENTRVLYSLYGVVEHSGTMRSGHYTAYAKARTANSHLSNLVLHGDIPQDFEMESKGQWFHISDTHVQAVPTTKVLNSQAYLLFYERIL

O=C(CCl)N1CCC(c2noc3cc(F)ccc23)CC1
inactive: OTUD6B -0.0328 | OTUD7B -0.608 | PRPF8 -0.0836 | PSMD7 -0.139 | UCHL1 -0.799 | UCHL3 0.208 | UCHL5 -0.186 | USP10 -0.264 | USP15 -0.468 | USP16 -0.65

Source: the supplement of paper PMC11732987, “Enantioselective OTUD7B fragment discovery through chemoproteomics screening and high-throughput optimisation” (Communications Chemistry, 2025)
